FBW7 activator – FBW7 E3 ligase activators, primary screen, biochemical, AlphaScreen, human. 0.13% of 650,000 active. normalized activity (activation), % at 26.1 µM. F-box/WD repeat-containing protein 7 (Homo sapiens), Q969H0. AlphaScreen FBW7–phospho-cyclin E peptide binding, activator screen; in the data active means normalized activity above about 1.9%;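 further: purified mutant Fbw7 with reduced substrate affinity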
Target sequence (Q969H0 whole entry, looked up): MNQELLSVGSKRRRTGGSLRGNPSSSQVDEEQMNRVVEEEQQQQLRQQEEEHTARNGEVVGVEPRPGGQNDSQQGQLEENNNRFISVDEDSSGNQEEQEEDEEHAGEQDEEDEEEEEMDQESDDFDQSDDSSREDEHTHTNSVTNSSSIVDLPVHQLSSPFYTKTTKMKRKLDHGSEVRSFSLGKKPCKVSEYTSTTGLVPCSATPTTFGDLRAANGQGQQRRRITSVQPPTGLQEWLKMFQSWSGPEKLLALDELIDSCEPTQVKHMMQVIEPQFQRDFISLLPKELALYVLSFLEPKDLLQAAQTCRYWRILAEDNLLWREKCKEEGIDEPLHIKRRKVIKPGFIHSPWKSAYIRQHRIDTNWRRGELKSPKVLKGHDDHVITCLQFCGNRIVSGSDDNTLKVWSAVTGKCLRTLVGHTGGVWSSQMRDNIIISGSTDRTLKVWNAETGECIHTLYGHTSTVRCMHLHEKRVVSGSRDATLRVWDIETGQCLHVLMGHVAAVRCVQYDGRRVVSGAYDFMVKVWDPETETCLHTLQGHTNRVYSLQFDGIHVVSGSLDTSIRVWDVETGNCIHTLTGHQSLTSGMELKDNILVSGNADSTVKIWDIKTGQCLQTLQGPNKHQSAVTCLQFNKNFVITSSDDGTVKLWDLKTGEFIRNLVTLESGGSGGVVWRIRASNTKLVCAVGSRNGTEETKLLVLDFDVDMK
MITF primary – MITF inhibitors, primary screen, biochemical, AlphaScreen, human. Microphthalmia-associated transcription factor (Homo sapiens), O75030. AlphaScreen MITF homodimerization, bead proximity signal. inhibition, % at 2.6 µM. 0.91% of 650,000 active. AID 1259374, 2018; in the data active means inhibition above about 50%;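 further: 0% = vehicle wells with protein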
TEAD-YAP block – TEAD-YAP interaction inhibition, primary screen, TEAD-YAP interaction inhibitor project, luminescence, HEK-TIYL cells; TEAD-Gal4/YAP UAS-luciferase luminescence; inhibition, % at 9.12 µM; 1.4% of 640,000 active; in the data active means inhibition above about 32%;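 further: 0% = median of test compound wells and 100% = reference inhibitor wells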
GPR151 activ – activators of human GPR151, primary screen, cell-based, PathHunter beta-arrestin, luminescence; activation, % at 11.2 µM; G-protein coupled receptor 151 (Homo sapiens), Q8TDV0; PathHunter beta-arrestin GPR151 cells; 1% of 650,000 active; AID 1508602, 2020; in the data active means activation above about 4.9%;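 further: 0% = median of compound wells and 100% = cells with positive control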
MITF inh conf – MITF inhibitors, retest of hits, confirmation, biochemical, AlphaScreen, triplicate. shares compounds with MITF primary. AlphaScreen MITF homodimerization, biotin/His-MITF beads. inhibition, % at 2.6 µM. 16% of 4,700 active;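 active means inhibition above a cutoff derived from the DMSO control wells, cut at about 28% in these data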;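 further: 0% = MITF dimer wells with DMSO only; inhibitors lower the bead chemiluminescence by keeping MITF from dimerizing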
AlphaScreen intf2 – AlphaScreen optical interference compounds, counter-screen for MITF inhibitor project, biochemical, triplicate | shares compounds with MITF primary | LysRS AlphaScreen counterscreen, signal interference | inhibition, % at 2.6 µM | 7.6% of 4,700 active;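 active means inhibition above a cutoff derived from the DMSO control wells, cut at about 30% in these data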
Numbers without * were called inactive; . = no result shown. Most compounds without a hit are left out; they make up all but 3.5% or so of the library.

SMILES | FBW7 activator | MITF primary | TEAD-YAP block | GPR151 activ | MITF inh conf | AlphaScreen intf2
C=CCc1cc(C)ccc1OCCCN1CC(C)OC(C)C1 (stereo not given) | 0.3 | 53.4* | -15.0 | -0.7 | 2.1 | -1.0
CCCCc1nc2ccccc2c(NC(=O)CN2CCN(C(=O)c3ccco3)CC2)c1CCC | 0.1 | 65.4* | -3.9 | -2.3 | -5.0 | 12.4
COc1ccc(-c2nc3ncnc(NCCN(C(C)C)C(C)C)c3[nH]2)cn1 | -0.2 | 12.9 | 9.1 | -0.5 | . | .
CCOC(=O)N1CCN(C(=O)C2CCN(Cc3ccccc3O)CC2)CC1 | -0.1 | 16.9 | -0.4 | 0.6 | . | .
OC(CNCC(c1ccco1)N1CCCC1)COCc1ccccc1Cl (stereo not given) | 0.0 | 60.7* | 11.8 | 0.2 | -11.0 | 0.8
Cc1cc(Cl)c(OCCN2CCNCC2)c(Br)c1 | -0.2 | 75.8* | -12.7 | 3.4 | -5.1 | -7.1
CCC(C)C(NS(=O)(=O)c1ccc(C)cc1)C(=O)NC1CCCC1 (stereo not given) | 0.1 | -1.3 | -3.2 | -2.4 | . | .
CC(C)(C)c1ccc(C(=O)Nc2ccccc2N2CCOCC2)cc1 | 0.0 | -11.9 | -18.6 | 0.6 | . | .
COCCn1c(=NC(=O)c2cccc(OC)c2OC)sc2cc(OC)c(OC)cc21 | 0.3 | -6.4 | -8.8 | -2.0 | . | .
CCCCCCCC(=O)Nc1ccc(C(=O)NC2CCCCC2)cc1 | 0.0 | 3.9 | -3.9 | -0.3 | . | .
CCOC(=O)C(=O)Cc1ccc2ccccc2n1 | 0.4 | 53.5* | -3.1 | -0.5 | 4.8 | -6.0
CN1CCN(CC(=O)Nc2ccc(C(F)(F)F)cc2)CC1 | 0.1 | 66.5* | -2.8 | -0.2 | 7.8 | 15.0
Cc1cc(C)cc(NC(=O)c2cnc3ccc(C)cn3c2=O)c1 | 0.1 | -2.7 | 5.9 | -1.1 | . | .
OC1CCN(c2cc(-c3cccnc3)nc(-c3ccccc3)n2)CC1 | -0.1 | 71.4* | 12.4 | -0.5 | 4.6 | 11.7
COCc1ccc(CN2CCCC(CNC(=O)c3ccc(-c4ccccc4)cc3)C2)o1 (stereo not given) | -0.1 | -1.9 | 1.5 | -1.3 | . | .
Cc1[nH]c2c(-n3c(C)cc(C(F)(F)F)cc3=O)cccc2c1C | -0.1 | 52.7* | 3.4 | 1.0 | 9.2 | 11.7
COCCOCC(O)CN1CCN(c2ccc(C)cc2)CC1 (stereo not given) | -0.1 | 51.7* | -6.7 | 1.4 | 4.0 | 1.3
COc1cc(/C=C2/NC(=O)NC2=O)ccc1OCc1cccc(C(=O)O)c1 | -0.2 | -8.3 | 22.8 | -2.5 | . | .
O=C1NC2(CCN(Cc3cccs3)CC2)Oc2ccccc21 | 0.1 | -8.6 | 3.3 | -0.7 | . | .
O=C(/C=C/c1ccccc1)NCc1ccc(Cl)cc1 | 0.2 | 52.0* | -2.3 | 0.1 | 3.9 | -1.9
CCOC(=O)CC1CCCCN1Cc1nc(NCc2ccc(C)o2)c2ccccc2n1 (stereo not given) | -0.2 | 7.1 | 7.5 | -0.7 | . | .
Cc1ccc2cc(CN(C(=O)Nc3ccccc3)C3CCCC3)c3nnnn3c2c1 | -0.1 | 65.4* | 10.9 | -0.1 | 3.2 | 10.9
Cc1cc(OCCOCCN2CCN(C)CC2)cc(C)c1Cl | 0.1 | 62.1* | 3.0 | -1.5 | 14.3 | 14.7
Cn1c(SCc2ccc(C#N)cc2)nnc1-c1ccccc1O | 0.0 | -3.0 | -20.0 | -0.7 | . | .
Cc1cc(C)n(C(=O)/C=C/c2ccc(Br)cc2)n1 | -0.1 | 55.4* | -6.5 | 0.3 | 6.8 | 16.1
SMILES | FBW7 activator | MITF primary | TEAD-YAP block | GPR151 activ | MITF inh conf | AlphaScreen intf2
CCCn1c(C)cn2c3c(=O)n(Cc4ccc(Cl)cc4)c(=O)n(C)c3nc12 | 0.0 | -16.3 | -1.4 | 0.2 | . | .
CCOc1ccc(NC(=O)CSC2=C(C#N)C(c3ccco3)C(C(=O)Nc3ccccc3C)=C(C)N2)cc1 (stereo not given) | -0.1 | 63.0* | 7.5 | 1.2 | -0.2 | 3.2
Cc1ccccc1C(OCC(O)CNCc1ccccn1)c1ccccc1 (stereo not given) | -1.2 | 50.7* | -7.2 | 2.3 | 13.1 | 33.4*
Fc1ccccc1NC(=S)NCCN1CCOCC1 | 0.5 | 20.2 | -2.5 | -0.3 | . | .
CCN(CC)CCCOc1c(OC)cccc1OC | 0.2 | 74.7* | 8.7 | 1.4 | 14.1 | -12.3
NNC(=O)COc1ccc(Br)cc1 | 0.0 | -13.5 | 5.4 | -1.0 | . | .
COc1cc(CN2CCN(Cc3ccc(C(F)(F)F)cc3)CC2)cc(OC)c1OC | 0.7 | 84.9* | 19.1 | -0.5 | 4.5 | 17.4
CC1CCN(Cc2ccc(O)c3ncccc23)CC1 | -0.4 | 83.1* | 40.9* | 1.5 | 97.1* | 100.3*
Clc1cc(Br)ccc1OCCOCCN1CCNCC1 | -0.1 | 53.9* | 1.5 | -1.1 | -7.5 | -3.3
N#Cc1sc(NC(=O)c2ccc(F)c(F)c2)nc1Cl | 0.1 | -2.8 | 26.4 | -12.0 | . | .
CCCN(CCC)C(=O)CSc1nc2ccsc2c(=O)n1-c1ccc(F)cc1 | -0.3 | -1.1 | -3.8 | 0.2 | . | .
COc1ccccc1NC(=O)CSC1=Nc2ccccc2C2=NC(C(C)C)C(=O)N12 (stereo not given) | -0.2 | -4.0 | -11.5 | 0.3 | . | .
COCCNC(=O)CCCOc1ccc(OC)cc1 | -0.2 | 5.8 | 12.9 | 2.0 | . | .
CC(=O)N/N=C(\C)CC(=O)Nc1ccc2c(c1)OCCO2 | 0.1 | -1.3 | -2.2 | 0.2 | . | .
Cc1c(Cl)cccc1NC(=O)C(=O)NC(C)c1ccccc1 (stereo not given) | 0.0 | 1.1 | 2.6 | 0.9 | . | .
CCC[C@@H]1NC(=O)[C@@H]2C[C@H](NC(=O)c3ccc(F)cc3)CN2C1=O | -0.1 | -4.3 | -6.8 | 0.5 | . | .
COc1ccc(Cl)cc1-n1c(=O)c(C#N)cc2c(=O)n3ccccc3nc21 | -0.1 | 4.8 | -2.8 | 0.1 | . | .
CC(C(=O)Nc1ccccc1-c1ccccc1)N1CCN(C)CC1 (stereo not given) | -0.1 | 68.1* | -5.1 | -0.1 | -2.8 | -1.0
Cc1ccc(-c2noc(C3CCN(S(=O)(=O)c4ccc5c(c4)OCCO5)CC3)n2)o1 | 0.0 | 63.4* | 6.0 | -0.4 | 7.7 | 16.7
COC(=O)C1Sc2[nH]c(=O)sc2C(c2ccc(OC)cc2)C1C(=O)OC (stereo not given) | 0.4 | 51.5* | -2.4 | 1.5 | -3.1 | -1.9
CC(C)C(=O)Nc1cccc(C(=O)N2CCN(c3ccccc3)CC2)c1 | -0.1 | 18.5 | -1.9 | 0.0 | . | .
O=C(COC(=O)c1cc(=O)c2ccccc2o1)NCc1ccc(Cl)cc1 | 0.4 | 51.5* | 10.8 | -1.0 | -9.1 | -4.7
Cc1csc(NC(=O)CCC(=O)N(CC(=O)NC2CCCC2)c2ccc(F)cc2)n1 | 0.3 | 3.9 | 13.9 | 0.1 | . | .

Assay outcomes: PubChem BioAssay, The Scripps Research Institute Molecular Screening Center
